The text below walks through data of PubChem BioAssay (NCI).

SMILES strings stand for the structures. This is part of a sample that, as a whole, favours compounds with a hit. Of some 83,000 tested, about 20% had one in any assay.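 The test compound was applied at a single concentration to cells in 96-well plates for 48 hours, and percent growth was recorded.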 Values without a mark were called inactive. Active and inactive are the calls of the source. The calls were made as follows: active = growth percent below 10; inactive = the rest.

Test systems include SR leukemia; RPMI-8226 leukemia; OVCAR-8 ovarian; OVCAR-5 ovarian; SK-OV-3 ovarian; IGROV1 ovarian; OVCAR-3 ovarian; HS 578T breast; NCI/ADR-RES ovarian; T-47D breast; BT-549 breast; MDA-MB-435 melanoma; SW-620 colon; MCF7 breast; HCT-116 colon; HCC-2998 colon; KM12 colon; OVCAR-4 ovarian.
Assay in all cases: NCI-60 one-dose screen, 48 h (100 = growth as untreated, 0 = no growth, -100 = all killed)
Common to all, as to details: 10 µM unless noted

For the molecule `COCCn1cc(-c2nc(-c3c[nH]c4ncccc34)cs2)c2ccccc21`, the growth with SR leukemia was 18.4%; in the test with RPMI-8226 leukemia, 43.3%; in the test with OVCAR-8 ovarian, 81%; with OVCAR-5 ovarian, 43.7%; in the test with SK-OV-3 ovarian it was 54.8%; in the test on IGROV1 ovarian, 36%. Besides, the growth in the test with OVCAR-3 ovarian was 13.6%; in the test on HS 578T breast, 47.4%; in the test with NCI/ADR-RES ovarian, 69.1%; in the test on T-47D breast, 4.79% (active); in the test with BT-549 breast it was 43.2%; in the test with MDA-MB-435 melanoma, 7.74% (active). Also, the growth with SW-620 colon is 68.6%; in the test on MCF7 breast, 9.03% (active); in the test on HCT-116 colon it was 66.5%; in the test on HCC-2998 colon, 34.4%; in the test with KM12 colon, 16.4%.
On to `O=C(c1cccc(N2CCOCC2)n1)c1c[nH]c2ccccc12`, for which the growth in the test on SR leukemia is 95.7%; in the test on RPMI-8226 leukemia, 96.6%; with OVCAR-8 ovarian it was 89.9%; in the test with OVCAR-5 ovarian, 105%; in the test on SK-OV-3 ovarian, 164%; in the test with IGROV1 ovarian it was 70%. Further, the growth in the test with OVCAR-3 ovarian was 91%; in the test with HS 578T breast it was 89.2%; in the test on NCI/ADR-RES ovarian, 97.2%; in the test with T-47D breast it was 70.7%; in the test on BT-549 breast it was 117%; with MDA-MB-435 melanoma, 99.7%. Also, the growth was 94.1% in the test on SW-620 colon; 66% in the test with MCF7 breast; 97.7% in the test on HCT-116 colon; 113% in the test on HCC-2998 colon; 90.5% with KM12 colon.
With `O=C(Nc1ncc(Cc2ccccc2)s1)c1sc2ccccc2c1Cl`, the growth in the test on SR leukemia was 16%; in the test on RPMI-8226 leukemia it was 28%; in the test with OVCAR-8 ovarian, 27.8%; in the test with OVCAR-5 ovarian it was 41.8%; in the test with SK-OV-3 ovarian, 28.8%; in the test on IGROV1 ovarian it was 33.1%. Also, the growth is -30.6% (active) in the test on OVCAR-3 ovarian; 13.5% in the test with HS 578T breast; 16.1% with NCI/ADR-RES ovarian; 62.3% in the test on BT-549 breast; -65.2% (active) in the test on MDA-MB-435 melanoma; 20.4% in the test on SW-620 colon. The growth in the test with MCF7 breast was 14.4%; in the test on HCT-116 colon it was 24.8%; with HCC-2998 colon, 17.6%; in the test with KM12 colon, 12.5%.
In the case of `CN(C)/C(N)=N/N=C(\c1ccccc1)c1ccccn1`, the growth with SR leukemia was 85.5%; in the test with RPMI-8226 leukemia it was 92.1%; in the test with OVCAR-8 ovarian it was 103%; with OVCAR-5 ovarian it was 102%; with SK-OV-3 ovarian, 113%; in the test on IGROV1 ovarian, 93.7%. Moreover, the growth in the test with OVCAR-3 ovarian is 93.7%; with HS 578T breast it was 97.8%; in the test with NCI/ADR-RES ovarian it was 98.3%; with T-47D breast it was 110%; with BT-549 breast it was 99.8%; in the test on MDA-MB-435 melanoma, 113%. For the same molecule, the growth is 104% in the test on SW-620 colon; 105% in the test on MCF7 breast; 89.5% in the test on HCT-116 colon; 94.3% in the test on HCC-2998 colon; 99.1% in the test on KM12 colon.
For the molecule `CCOC(=O)C1=C(c2ccccc2)N=C2N(c3ccccc3)N=C(C(C)=O)N2C1c1ccc(F)cc1` (stereo not given), the growth in the test on SR leukemia was 97.1%; in the test on RPMI-8226 leukemia, 89.3%; with OVCAR-8 ovarian, 99.3%; with OVCAR-5 ovarian, 102%; in the test with SK-OV-3 ovarian, 107%; in the test with IGROV1 ovarian, 96.3%. For the same molecule, the growth is 105% in the test with OVCAR-3 ovarian; 92.1% in the test with HS 578T breast; 109% in the test on NCI/ADR-RES ovarian; 98.8% in the test with T-47D breast; 101% in the test with BT-549 breast; 102% in the test with MDA-MB-435 melanoma. In addition, the growth in the test with SW-620 colon is 99.9%; in the test with MCF7 breast, 95.1%; with HCT-116 colon it was 97.8%; in the test with HCC-2998 colon it was 115%; with KM12 colon, 97.6%.
As to `Cc1ccc2c(c1)nc(C)n2-c1ncnc2c1CC(C)c1cc(O)ccc1N2C` (stereo not given), the growth in the test on SR leukemia was 6.97% (active); with RPMI-8226 leukemia, 30.3%; in the test with OVCAR-8 ovarian it was 40.6%; in the test with OVCAR-5 ovarian, 89%; in the test on SK-OV-3 ovarian, 14.1%; in the test on IGROV1 ovarian, 51.4%. Besides, the growth in the test with OVCAR-3 ovarian is 14.6%; in the test on HS 578T breast, 34.7%; with NCI/ADR-RES ovarian it was 25.9%; in the test with T-47D breast, 33.6%; in the test on BT-549 breast, 40.8%; with MDA-MB-435 melanoma, 3.76% (active). The growth in the test on SW-620 colon was 21.5%; with MCF7 breast, 19.8%; in the test with HCT-116 colon it was 15.4%; in the test with HCC-2998 colon, 78.4%; in the test on KM12 colon it was 35.6%.
Consider `C=C(C)[C@@H]1CC[C@]2(C(=O)N3CCNCC3)CC[C@]3(C)[C@H](CC[C@@H]4[C@@](C)(CCC(=O)N5CCNCC5)[C@H](C(=C)C)CC[C@]43C)[C@@H]12`, for which the growth with SR leukemia is -15.2% (active); in the test with RPMI-8226 leukemia, 12.1%; with OVCAR-8 ovarian it was 47.8%; in the test with OVCAR-5 ovarian, 104%; in the test on OVCAR-4 ovarian, 81.9%; in the test with IGROV1 ovarian, 101%. For the same molecule, the growth in the test with HS 578T breast was 92.4%; in the test with NCI/ADR-RES ovarian, 95.6%; with T-47D breast, 103%; in the test with BT-549 breast, 88.5%; in the test on MDA-MB-435 melanoma, 74%; in the test with SW-620 colon it was -14.4% (active). Moreover, the growth in the test with MCF7 breast was 26.4%; in the test on HCT-116 colon, -56.1% (active); with HCC-2998 colon it was 81%; in the test with KM12 colon, 51.2%.
For the molecule `CCn1cc(C(=O)N/N=C/c2cccc(F)c2)c(=O)c2cc(F)c(N3CCNC(C)C3)c(F)c21` (stereo not given), the growth in the test with SR leukemia was -29.2% (active); in the test with RPMI-8226 leukemia, -42.2% (active); with OVCAR-8 ovarian, -5.39% (active); with OVCAR-5 ovarian, 90.2%; in the test with SK-OV-3 ovarian, 108%; with IGROV1 ovarian, 69.4%. For the same molecule, the growth was -83.3% (active) in the test on OVCAR-3 ovarian; 81.3% in the test on HS 578T breast; 78.3% in the test on NCI/ADR-RES ovarian; 72.3% in the test with T-47D breast; 82.9% in the test with BT-549 breast; -74.7% (active) in the test on MDA-MB-435 melanoma. In addition, the growth was -84.6% (active) in the test on SW-620 colon; -83.5% (active) with MCF7 breast; 71.2% with HCT-116 colon; -80.6% (active) in the test on HCC-2998 colon; -26.8% (active) in the test with KM12 colon.
`CCN(CC)C(=O)C1=C(C)NC(=O)NC1c1ccc2c(c1)OCO2` (stereo not given): the growth was 105% with SR leukemia; 102% in the test with RPMI-8226 leukemia; 106% with OVCAR-8 ovarian; 105% in the test on OVCAR-5 ovarian; 111% in the test with SK-OV-3 ovarian; 113% in the test with OVCAR-3 ovarian. The growth with HS 578T breast was 96.7%; in the test on NCI/ADR-RES ovarian it was 104%; in the test on T-47D breast, 104%; with BT-549 breast it was 111%; in the test with MDA-MB-435 melanoma, 108%; in the test on SW-620 colon, 105%. Further, the growth in the test with MCF7 breast was 97.4%; in the test on HCT-116 colon, 110%; with HCC-2998 colon it was 114%; in the test with KM12 colon, 112%.
